About 83,000 compounds went through this panel and 20% of them were active in at least one assay; those are over-represented in the sample as a whole.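 For each line, cells grew in 96-well plates with the test compound present at a single concentration for 48 hours.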 Unmarked numbers belong to inactive results. Activity calls are given as the source filed them. The calls were made as follows: active = growth percent below 10; inactive = the rest.

Holding throughout (assay): NCI-60 one-dose screen, 48 h (100 = growth as untreated, 0 = no growth, -100 = all killed)
The test system of assay [1] is SK-MEL-2 melanoma. The conditions noted are these: 10 µM unless noted.
Assay [2] concerns EKVX NSCLC. The settings on record: 10 µM unless noted.
Assay [3] relates to SN12C renal. The conditions noted are these: 10 µM unless noted.
In assay [4] the test system is UO-31 renal. The settings on record: 10 µM unless noted.
For assay [5], the system named is TK-10 renal. The conditions noted are these: 10 µM unless noted.
Assay [6] has as its system ACHN renal. The settings on record: 10 µM unless noted.
Assay [7] concerns CAKI-1 renal. The conditions noted are these: 10 µM unless noted.
Assay [8] deals with A498 renal. The conditions noted are these: 10 µM unless noted.
The test system of assay [9] is CCRF-CEM leukemia. The conditions noted are these: 10 µM unless noted.
For assay [10], the system named is MOLT-4 leukemia. The settings on record: 10 µM unless noted.
The test system of assay [11] is SR leukemia. The settings on record: 10 µM unless noted.
Assay [12] has as its system RPMI-8226 leukemia. The settings on record: 10 µM unless noted.
The test system of assay [13] is OVCAR-8 ovarian. The conditions noted are these: 10 µM unless noted.
Assay [14] deals with OVCAR-5 ovarian. The conditions noted are these: 10 µM unless noted.
Assay [15] deals with OVCAR-4 ovarian. The conditions noted are these: 10 µM unless noted.
The test system of assay [16] is SK-OV-3 ovarian. The settings on record: 10 µM unless noted.
Assay [17] relates to IGROV1 ovarian. The settings on record: 10 µM unless noted.
Assay [18] relates to OVCAR-3 ovarian. The settings on record: 10 µM unless noted.
Assay [19] has as its system HS 578T breast. The settings on record: 10 µM.
In assay [20] the test system is NCI/ADR-RES ovarian. The settings on record: 10 µM unless noted.

Take `Nc1ccc(N(O)/C=C2\C=CC=CC2=O)cc1N`: the growth was 108% in assay [1]; 96.4% in assay [2]; 101% in [3]; 62.5% in [4]; 133% in assay [5]; 76.3% in [6]. Also, the growth in assay [7] was 100%; in [8] it was 88.9%; in assay [9], 57.6%; in [10], 73%; in assay [11], 95.3%; in assay [12] it was 52.8%. Also, the growth in assay [13] was 95.4%; in assay [14], 71.1%; in assay [15], 99.6%; in assay [16], 107%; in assay [17], 80.2%; in assay [18], 89.1%. Moreover, the growth in [19] was 94.2%; in assay [20], 82%.

Take `O=C(O)c1ccccc1N=Cc1ccccc1`: the growth was 108% in assay [1]; 101% in assay [2]; 110% in assay [3]; 97.5% in assay [4]; 103% in assay [5]; 105% in [6]. Also, the growth is 96.3% in assay [7]; 117% in [8]; 88.5% in assay [9]; 94.6% in [10]; 95.9% in [11]; 101% in assay [12]. In addition, the growth in assay [13] was 106%; in assay [14], 108%; in assay [15], 107%; in assay [16], 104%; in [17], 101%; in [18], 115%. Also, the growth in assay [19] was 106%; in assay [20] it was 100%.

In the case of `COc1ccc2c(c1)CCCC21C(=O)Nc2c(Cl)cccc21` (stereo not drawn), the growth in assay [1] is 43%; in assay [2] it was 91%; in assay [3] it was 82.6%; in assay [4], 82.8%; in assay [5], 95.4%; in assay [6], 85.1%. For the same molecule, the growth was 54.9% in [7]; 79.6% in [8]; 60.9% in assay [9]; 52.1% in assay [10]; 29.6% in assay [11]; 82.9% in [12]. For the same molecule, the growth was 84.6% in assay [13]; 92.9% in assay [14]; 96.1% in assay [15]; 71.9% in assay [16]; 88.5% in [17]; 76.3% in assay [18]. In addition, the growth in assay [19] is 85.8%; in [20], 18.3%.

Consider `CC(C)c1[nH]ncc1-c1nc2ccc3[nH]ncc3c2c2c1CCCC2`, for which the growth is 68.6% in assay [1]; 13.5% in assay [2]; 35.2% in assay [3]; 12.3% in assay [4]; 22.7% in assay [5]; 16.8% in [6]. Moreover, the growth was 17.6% in [7]; -12.7% (active) in assay [8]; 28.8% in assay [9]; 9.07% (active) in assay [10]; 6.47% (active) in assay [11]; 33.9% in [12]. Besides, the growth in assay [13] was 37.2%; in assay [14], 48.7%; in [15], 75.8%; in assay [16], 16.5%; in assay [17], 21.9%; in assay [18], 46.8%. In addition, the growth in assay [19] was -1.07% (active); in assay [20], 66.1%.

With `CN1CCN(Cc2ccc(NC(=O)c3cncc(C#Cc4ncc5cnccn45)c3)cc2C(F)(F)F)CC1`, the growth in [1] is -12.9% (active); in assay [2], 77.2%; in assay [3], 54.5%; in assay [4], 18.3%; in assay [5], 81.4%; in assay [6], 30.7%. For the same molecule, the growth in assay [7] was 31.5%; in assay [8], 65.2%; in assay [9] it was 41.9%; in assay [10], 43.5%; in assay [11], 50.8%; in assay [12], 44.3%. Also, the growth was 70% in assay [13]; 35.1% in assay [14]; 41.3% in [15]; 42.8% in [16]; 42.2% in assay [17]; 69.6% in [18]. The growth in [20] was 92.7%.

With `CCOC(=O)NNc1cccc(Cl)c1`, the growth in assay [1] was 116%; in assay [2], 90.6%; in assay [3] it was 114%; in assay [4] it was 70.6%; in assay [5], 120%; in assay [6], 93.5%. Besides, the growth was 90% in [7]; 85.5% in [8]; 103% in assay [9]; 113% in assay [10]; 102% in assay [11]; 98.8% in assay [12]. Besides, the growth in [13] is 106%; in assay [14], 88.3%; in assay [15], 106%; in [16], 105%; in [17], 94.9%; in assay [19], 104%. Also, the growth in assay [20] was 99.3%.

Consider `O=C(OCc1ccc2c(Cl)cc(Cl)c(O)c2n1)c1cc2ccccc2[nH]1`, for which the growth in assay [1] is -54.6% (active); in assay [2], -71.9% (active); in [3], -60.6% (active); in assay [4], -100% (active); in assay [5], -94.1% (active); in assay [6] it was -96.7% (active). For the same molecule, the growth in [7] was -98% (active); in [8] it was -78.4% (active); in [9] it was 0% (active); in assay [10], -8.99% (active); in assay [11], 0.939% (active); in assay [12] it was -37.4% (active). For the same molecule, the growth in assay [13] was -24.9% (active); in assay [14] it was -55.2% (active); in assay [15], -70.4% (active); in assay [16], 67.5%; in assay [17] it was -89.5% (active); in [18], -92.1% (active). Moreover, the growth in [19] was -14.4% (active); in assay [20], -35.3% (active).

With `C/C(=N\NC(=S)Nc1ccccc1)c1ccccn1`, the growth was 73.5% in [1]; 12.9% in [2]; 39.2% in assay [3]; -1.12% (active) in [4]; 50.9% in [5]; 17.7% in assay [6]. The growth in [7] was 6.16% (active); in [8], 29.1%; in assay [9], 16.7%; in assay [10], 8.83% (active); in assay [11] it was 13.7%; in assay [12], 33.5%. The growth in [13] is 11.8%; in assay [14], 35.6%; in assay [15], 33.5%; in assay [16] it was 40%; in assay [17], 15.7%; in assay [18] it was 9.49% (active). The growth is 64.1% in assay [19] and 17.2% in assay [20].

Source of the values: PubChem BioAssay (NCI).
